Reference: PubChem BioAssay (NCATS)
“And” between values parts separate entries of the source, which are not always exact repeats. Identical values can stand only once. Inconclusive results are not listed. Where a structure was tested more than once in an assay, its records may differ in their call. The source made the active and inactive calls. The call rests on the fitted dose curve; in most records, active means well fitted cell-killing curve with a large enough effect; inconclusive means small, poorly fitted or top-dose-only effect, or effect the other way; inactive means no such curve, though single readings can be large or run the other way.

assay: Viability qHTS for spleen associated tyrosine kinase inhibitor (SYKi) drug resistant MV4-11 cells (AID 1963824); conditions: SYKi-resistant MV4-11 viability, CellTiter-Glo, 72 h; series mostly up to 45 µM; viability, % of control: at the top concentration; further: nearly all actives have a fitted effect of over 35% in size
From the text: Department of Medicine, Hematology/Oncology
University Hospital Frankfurt, Germany.
Trials have shown promising clinical activity of the selective SYK inhibitor entospletinib in patients with high expressing HOXA9/MEIS1 acute leukemias. As the development of resistance mechanisms is a common problem in the use of targeted drugs, we performed a chemical library screen to identify drug sensitivities in SYK inhibitor resistant AML cells. […] Glucocorticoids are potent immunosuppressants which work in part by inhibiting the transcription of cytokine genes.
Described herein is a viability screen to look for activity in the SYK inhibitor drug resistant cell line against four NCATS compound libraries (MIPE 5.0, NPC, NPACT, and Kinase) totaling 11372 compounds. Active hits were reacquired for confirmation and further secondary assay testing.
SEQUENCE No. (e.g., 1, 2, 3, etc.); […] (e.g., Cells, Incubation, Reagent, etc.); VALUE; DESCRIPTION.
1; Media; 2uL; white, solid-bottom Corning assay plate.
2; Compounds; 23nL; Echo acoustic dispenser.
3; Cell; 5uL; 500 cells per well.
4: Incubation; 72hr; 37 C, 5% CO2, 95% humidity.
5; Reagent; 3uL; CellTiter-Glo reagent (Promega).
6; Incubation; 10min; room temperature.
7; Detection; Luminescence; ViewLux plate reader (PerkinElmer).
NOTES (numbers refer to Sequence numbers above
1. Quantitative high-throughput screening (qHTS) of small molecule compounds was conducted on drug resistant SYKi MV4-11 cell line.
2. Twenty-three nanoliter of small molecule compounds were added to each assay plates using the Echo acoustic dispenser (Beckman Coulter).
3. Cells were seeded into the assay plates at a final density of 500 cells in 5uL of media per well using the Multidrop Combi dispenser.
4. Plates were covered with stainless steel gasketed lids and incubated for 72 hours at standard cell culture conditions.
5. Viability was assessed by adding 3uL of CellTiter-Glo detection reagent (Promega).
6. Plates were covered with gasket lids and incubated for 10 minutes at room temperature.
7. Luminescence was measured on a ViewLux plate reader (PerkinElmer).
Potency means the concentration at half of the fitted maximal effect.

Row | Structure (SMILES) | viability, % of control | Potency
1 | OC[C@H]1O[C@@H](O[C@H]2[C@H](OCCc3ccccc3)O[C@H](CO)[C@@H](O)[C@@H]2O)[C@H](O)[C@@H](O)[C@@H]1O | 102% [at 17.3 µM] (inactive) | 
2 | CC(C)=CC[C@@H](O)C1=CC(=O)c2c(O)ccc(O)c2C1=O |  | 2.63 µM (active)
3 | COC(=O)C1=C(C)NC(C)=C(C(=O)OC)C1c1ccccc1[N+](=O)[O-] |  | 11.9 µM (active)
4 | COc1cc2c(cc1OC)CN(C(=O)[C@H](C)N[C@@H](CCc1ccccc1)C(=O)O)[C@H](C(=O)O)C2 | 89.6% (inactive) | 
5 | NC(N)=NCCC[C@H](N)C(=O)O | 98.3% [at 4.97 µM] (inactive) | 
6 | O=C(/C=C/c1ccc(O)c(O)c1)O[C@H]1[C@H](OC2CCCCC2O)O[C@H](CO)[C@@H](O)[C@@H]1O (stereo not given in full) | 61.8% [at 17.3 µM] (inactive) | 
7 | O=[N+]([O-])c1ccc(-c2nc(-c3ccc(F)cc3)c(-c3ccncc3)[nH]2)cc1 |  | inactive and 9.34 µM (active) and 2.06 µM (active)
8 | NC(=O)c1csc(C2OC(CO)C(O)C2O)n1 (stereo not given) |  | 8.2 µM (active)
9 | COc1ccc(C(=O)c2ccccc2)c(O)c1 | 101% (inactive) | 
10 | O=c1sn(-c2cccc3ccccc23)c(=O)n1Cc1ccccc1 |  | 11.6 µM (active) and 8.33 µM (active)
11 | O=C(CO)N1CCC(c2[nH]nc(-c3ccc(Cl)cc3)c2-c2ccncn2)CC1 |  | 9.2 µM (active)
12 | C[C@H](CCC(=O)O)[C@H]1CC[C@H]2[C@@H]3C[C@H](O)[C@@H]4C[C@H](O)CC[C@]4(C)[C@H]3CC[C@]12C | 80.7% (inactive) | 
13 | CC(=O)OCC1=C[C@H](O)[C@@H]2C(C(=O)O)=CO[C@@H](O[C@@H]3O[C@H](CO)[C@@H](O)[C@H](O)[C@H]3O)[C@H]12 | 87.4% [at 17.3 µM] (inactive) | 
14 | COC(=O)c1cc(OC)cc(OC)c1C(=O)c1c(OC)cc2c(c1O)C1CCCC(C)(O2)O1 (stereo not given) |  | 7.09 µM (active)
15 | O=C1CC[C@@H](C(=O)O)N1 | 102% (inactive) | 
16 | C=C1CC[C@@H](O)[C@]2(C)C[C@H]3OC(=O)C(=C)[C@H]3CC12 (stereo not given in full) |  | 6.51 µM (active)
17 | OC[C@H]1O[C@@H](Oc2cc(O)c3c(c2)O[C@@H](c2ccc(O)cc2)[C@H](O)C3)[C@H](O)[C@@H](O)[C@@H]1O | 82.8% [at 17.3 µM] (inactive) | 
18 | O=C(Nc1ccc(S(=O)(=O)Nc2ccccc2Cl)c(Cl)c1)c1ccccn1 |  | 20.6 µM (active)
19 | CC(C)C[C@@H]1NC(=O)[C@@H](C(C)C)NC(=O)[C@@H]2CCCN2C(=O)[C@@H](CC(=O)O)NC(=O)[C@@H](Cc2c[nH]c3ccccc23)NC1=O |  | 9.34 µM (active)
20 | N#Cc1ccc(-c2cnc3[nH]cc(NC(=O)c4cccnc4)c3c2)cc1 |  | 0.92 µM (active)

Row | Structure (SMILES) | viability, % of control | Potency
21 | C/C=C1/[C@H](O[C@@H]2O[C@H](CO)[C@@H](O)[C@H](O)[C@H]2O)OC=C(C(=O)OC)[C@H]1CC(=O)O[C@@H]1O[C@H](CO)[C@@H](O)[C@H](O)[C@H]1O | 106% [at 17.3 µM] (inactive) | 
22 | O=c1c(O)c(-c2ccc(O)cc2O)oc2cc(O)cc(O)c12 | 82.3% (inactive) | 
23 | COC(=O)N[C@H](C(=O)N[C@@H](Cc1ccccc1)[C@@H](O)CN(Cc1ccc(-c2ccccn2)cc1)NC(=O)[C@@H](NC(=O)OC)C(C)(C)C)C(C)(C)C | 99.2% (inactive) | 
24 | Cc1[nH]c(/C=C2\C(=O)Nc3ccc(F)cc32)c(C)c1C(=O)NCCN1CCCC1 |  | 73.1 nM (active) and 32.3 nM (active)
25 | CC1C(=O)CC2C3C(O)CC(C(=O)O)C12CC3(C)C (stereo not given) |  | 20.6 µM (active)
26 | CCC(C)(O)C(O)C(=O)OCc1ccc(O[C@@H]2O[C@H](CO)[C@@H](O)[C@H](O)[C@H]2O)c(OC)c1 (stereo not given in full) | 76.1% [at 17.3 µM] (inactive) | 
27 | O=C1c2ccccc2-c2nc3nnnn3nc21 (tested in a mixture with another compound) |  | 0.103 µM (active)
28 | O=C(O)CN(CCOCCOCCN(CC(=O)O)CC(=O)O)CC(=O)O | 96.9% [at 0.588 µM] (inactive) | 
29 | Nc1ncnc2c1ncn2Cc1c(F)cccc1Cl | 63.5% (inactive) | 
30 | Cc1cc2cc(Oc3ccnc(Nc4cccc(CS(=O)(=O)NCCN(C)C)c4)n3)ccc2[nH]1 |  | 1.86 µM (active)
31 | C/C=C1/CC2C(=O)Nc3cc(O)c(OC)cc3C(=O)N2C1 (stereo not given) |  | 14.3 µM (active)
32 | C[C@@H]1O[C@@H](O[C@H]2[C@@H]3C=CO[C@@H](O[C@@H]4O[C@H](CO)[C@@H](O)[C@H](O)[C@H]4O)[C@@H]3[C@@]3(CO)O[C@@H]23)[C@H](OC(=O)/C=C/c2ccc(O)cc2)[C@H](O)[C@H]1O | 42.3% [at 17.3 µM] (inactive) | 
33 | COc1c2c(c(C)c3c1C(=O)OC3)O[C@@]1(C)CCC3(C(C)(C)O)OC(=O)CC[C@]3(C)[C@H]1C2 (stereo not given in full) | 54.7% [at 17.3 µM] (inactive) | 
34 | O=C(/C=C/c1ccccc1)O[C@@H]1[C@@H](CO)O[C@@](CO)(O[C@H]2O[C@H](CO)[C@@H](O)[C@H](O)[C@H]2O)[C@H]1O | 99.7% [at 17.3 µM] (inactive) | 
35 | CC(C)(C)C(O)/C=C/c1ccc2c(c1)OCO2 (stereo not given) | 87.6% (inactive) | 
36 | CO[C@@H]1COCC[C@@H]1N[C@@H]1CC[C@@](C(=O)N2CCc3ncc(C(F)(F)F)cc3C2)(C(C)C)C1 | 87.9% [at 17.3 µM] (inactive) | 
37 | O=C1NC(=O)c2cc(Nc3ccccc3)c(Nc3ccccc3)cc21 |  | 9.2 µM (active)
38 | C=C(CCO)C(=O)OCC1OCC(OC(=O)C(=C)CCO[C@@H]2O[C@H](COC(=O)C(=C)CCO[C@@H]3O[C@H](CO)[C@@H](O)[C@H](O)[C@H]3O)[C@@H](O)[C@H](O)[C@H]2O)C(O)C1O (stereo not given in full) | 74.6% [at 17.3 µM] (inactive) | 
39 | CC(OC1OCCN(Cc2n[nH]c(=O)[nH]2)C1c1ccc(F)cc1)c1cc(C(F)(F)F)cc(C(F)(F)F)c1 (stereo not given) |  | 5.8 µM (active)
40 | CO[C@H]1O[C@@H]2O[C@@]3(C)CC[C@H]4[C@H](C)CC[C@@H]([C@H]1C)[C@@]24OO3 |  | 0.934 µM (active)
